# Experimental data reported in PubChem BioAssay (NCATS).
# Results with a measured potency or affinity are listed apart. Active and inactive are the calls of the source. Calls come from the whole dose curve.
# Conditions: Ebola virus entry assay, green fluorescence channel
row,Compound,outcome
1,CNCCC=C1c2ccccc2CCc2ccccc21,inactive
2,COC(=O)C(c1ccccc1)C1CCCCN1 (stereo unspecified),inactive
3,CC1(C)S[C@@H]2[C@H](NC(=O)[C@H](N)c3ccc(O)cc3)C(=O)N2[C@H]1C(=O)O,inactive
4,OC[C@H]1O[C@@H](n2cnc3c2NC=NC[C@H]3O)C[C@@H]1O,inactive
5,CSCC[C@H](NC(=O)[C@H](Cc1ccc(OS(=O)(=O)O)cc1)NC(=O)[C@@H](N)CC(=O)O)C(=O)NCC(=O)N[C@@H](Cc1c[nH]c2ccccc12)C(=O)N[C@@H](CCSC)C(=O)N[C@@H](CC(=O)O)C(=O)N[C@@H](Cc1ccccc1)C(N)=O,inactive
6,C=CC[C@@H]1C=C(C)C[C@H](C)C[C@H](OC)[C@H]2O[C@@](O)(C(=O)C(=O)N3CCCC[C@H]3C(=O)O[C@H](C(C)=C[C@@H]3CC[C@H](O)[C@H](OC)C3)[C@@H](C)[C@@H](O)CC1=O)[C@@H](C)C[C@@H]2OC,inactive
7,COc1cc(C)c(/C=C/C(C)=C/C=C/C(C)=C/C(=O)O)c(C)c1C,inactive
8,C[C@]1(O)CC[C@H]2[C@@H]3CCC4=CC(=O)CC[C@]4(C)[C@@]3(F)[C@@H](O)C[C@@]21C,inactive
9,CN1[C@@H]2CCC[C@@H]1CC(NC(=O)c1nn(C)c3ccccc13)C2 (stereo partly specified),inactive
10,CC(CCc1ccccc1)NCC(O)c1ccc(O)c(C(N)=O)c1 (stereo unspecified),inactive
11,COc1cc([C@@H]2c3cc4c(cc3[C@@H](O[C@@H]3O[C@@H]5CO[C@@H](C)O[C@H]5[C@H](O)[C@H]3O)[C@H]3COC(=O)[C@H]23)OCO4)cc(OC)c1O,inactive
12,CCC[C@@H]1C[C@@H](C(=O)N[C@@H]([C@H]2O[C@H](SC)[C@H](O)[C@@H](O)[C@H]2O)[C@H](C)Cl)N(C)C1,inactive
13,CCCCC(C)(O)C/C=C/[C@H]1[C@H](O)CC(=O)[C@@H]1CCCCCCC(=O)OC (stereo partly specified),inactive
14,NC(=O)[C@@H]1CCCN1C(=O)[C@H](Cc1cnc[nH]1)NC(=O)[C@@H]1CCC(=O)N1,inactive
15,CO[C@H]1C=CO[C@@]2(C)Oc3c(C)c(O)c4c(O)c(c5c(nc6cc(C)ccn65)c4c3C2=O)NC(=O)/C(C)=C\C=C[C@H](C)[C@H](O)[C@@H](C)[C@@H](O)[C@@H](C)[C@H](OC(C)=O)[C@@H]1C,inactive
16,CN[C@H](CC(C)C)C(=O)N[C@H]1C(=O)N[C@@H](CC(N)=O)C(=O)N[C@H]2C(=O)N[C@H]3C(=O)N[C@H](C(=O)N[C@@H](C(=O)O)c4cc(O)cc(O)c4-c4cc3ccc4O)[C@H](O)c3ccc(c(Cl)c3)Oc3cc2cc(c3O[C@@H]2O[C@H](CO)[C@@H](O)[C@H](O)[C@H]2O[C@H]2C[C@](C)(N)C(O)[C@H](C)O2)Oc2ccc(cc2Cl)[C@H]1O (stereo partly specified),inactive
17,CC(C)(S)[C@@H](N)C(=O)O,inactive
18,NC(=O)CC[C@@H]1NC(=O)[C@H](Cc2ccccc2)NC(=O)[C@H](Cc2ccc(O)cc2)NC(=O)CCSSC[C@@H](C(=O)N2CCC[C@H]2C(=O)N[C@@H](CCCN=C(N)N)C(=O)NCC(N)=O)NC(=O)[C@H](CC(N)=O)NC1=O,inactive
19,Cn1nnc2c(C(N)=O)ncn2c1=O,inactive
20,CN1CCN(C(c2ccccc2)c2ccc(Cl)cc2)CC1 (stereo unspecified),inactive
21,CN[C@@H]1[C@H](O[C@H]2[C@H](O[C@H]3[C@H](O)[C@@H](O)[C@H](N=C(N)N)[C@@H](O)[C@@H]3N=C(N)N)O[C@@H](C)[C@]2(O)C=O)O[C@@H](CO)[C@H](O)[C@H]1O,inactive
22,O=C(N[C@H](CO)[C@H](O)c1ccc([N+](=O)[O-])cc1)C(Cl)Cl,inactive
23,CC(C)CN(C[C@@H](OP(=O)(O)O)[C@H](Cc1ccccc1)NC(=O)O[C@H]1CCOC1)S(=O)(=O)c1ccc(N)cc1,inactive
24,CN(C)CCOc1ccc(/C(=C(/CCCl)c2ccccc2)c2ccccc2)cc1,inactive
25,CC(C)(C)NC(=O)[C@@H]1C[C@@H]2CCCC[C@@H]2CN1C[C@@H](O)[C@H](Cc1ccccc1)NC(=O)[C@H](CC(N)=O)NC(=O)c1ccc2ccccc2n1,inactive
26,COc1cccc2c1C(=O)c1c(O)c3c(c(O)c1C2=O)C[C@@](O)(C(=O)CO)C[C@@H]3O[C@H]1C[C@H](N)[C@@H](O)[C@H](C)O1,inactive
